# Test results reported in PubChem BioAssay (NCATS).
# Inconclusive results are not listed. A call without a number means that no potency is given here. Unmarked numbers belong to inactive results. Calls of active or inactive are those of the source. Unless noted, calls come from the whole dose curve; as a rule, active = well fitted curve in the direction sought with a large enough effect; inconclusive = small, poorly fitted or top-dose-only effect, or another doubt; inactive = no such curve, though single readings can be large; an effect the other way counts as inactive or inconclusive.
# Experiments:
# [1] = target: Calcium and integrin-binding protein 1 (Homo sapiens) (UniProt Q99828); test: Primary qHTS for Identification of Calcium Integrin Binding Protein 1 (CIB1) Competitor (AID 1508620);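 for activity change, negative = inhibition: GST tagged CIB1 binding a fluorescein labelled alphaIIb integrin peptide tracer; top concentration of the series differs between compounds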
# Calcium and integrin-binding protein 1 (Homo sapiens), sequence (Q99828 whole entry, looked up): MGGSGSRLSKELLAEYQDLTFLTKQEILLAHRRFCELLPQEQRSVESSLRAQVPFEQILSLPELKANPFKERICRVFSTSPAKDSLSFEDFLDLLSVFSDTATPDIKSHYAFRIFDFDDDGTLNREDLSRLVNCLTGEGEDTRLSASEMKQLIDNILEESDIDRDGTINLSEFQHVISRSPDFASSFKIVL
# Outline: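 Fluorescence polarization competition: CIB1-GST (1 uM final) preincubated with compound 15 min at room temperature, then FITC-labeled alphaIIb peptide (100 nM final) added for another 15 min. Polarization read at Ex 480/Em 540.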
# [2] = target: Cytochrome P450 2D6 (Homo sapiens) (UniProt P10635); test: Cytochrome P450 family 2 subfamily D member 6 (CYP2D6) small molecule antagonists: luciferase biochemical (cell-free) qHTS assay (AID 1645840; active = well fitted curve in the direction sought with a large enough effect in the repeat runs; an effect the other way counts as inactive or inconclusive; note: nearly all actives have a fitted effect of over 55% in size; for activity change, negative = inhibition: series mostly up to about 57 µM)
# Cytochrome P450 2D6 (Homo sapiens), sequence (P10635 whole entry, looked up): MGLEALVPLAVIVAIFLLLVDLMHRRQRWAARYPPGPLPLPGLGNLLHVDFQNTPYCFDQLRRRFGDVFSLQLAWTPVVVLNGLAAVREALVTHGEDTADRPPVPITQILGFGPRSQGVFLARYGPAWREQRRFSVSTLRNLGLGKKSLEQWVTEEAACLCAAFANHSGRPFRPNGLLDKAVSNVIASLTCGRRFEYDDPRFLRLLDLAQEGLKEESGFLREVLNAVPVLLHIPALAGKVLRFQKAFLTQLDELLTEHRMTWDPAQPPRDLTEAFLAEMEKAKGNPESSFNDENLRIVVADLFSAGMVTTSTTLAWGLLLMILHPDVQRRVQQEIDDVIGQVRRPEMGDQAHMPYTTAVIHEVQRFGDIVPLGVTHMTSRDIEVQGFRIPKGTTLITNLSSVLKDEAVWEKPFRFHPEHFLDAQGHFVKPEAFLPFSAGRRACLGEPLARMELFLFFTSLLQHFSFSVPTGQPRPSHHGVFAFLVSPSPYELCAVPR
# Outline: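 P450-Glo luminescent screen: recombinant CYP2D6 enzyme–proluciferin substrate mix preincubated with compound 10 min at room temperature, then NADPH regeneration added for 1 h at room temperature. Detection reagent added for 20 min; luciferin light read as relative luminescence units.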
# Potency is the fitted concentration of half-maximal effect.
structure (smiles),measurement,setting,value
CC(C)=CCCC1(C)C2CCC1(C)C(O)C2 (stereo not drawn),Potency,[1],inactive
C/C(=C\CO[C@@H]1O[C@H](CO[C@H]2OC[C@](O)(CO)[C@H]2O)[C@@H](O)[C@H](O)[C@H]1O)C(C)(C)O,Potency,[1],inactive
COc1ccc([C@H]2OC[C@H]3O[C@@H](O[C@H]4[C@@H]2NC[C@@H]4O)[C@H](O)[C@H]3O)cc1,Potency,[1],inactive
C/C=C(/C)C(=O)O[C@H]1[C@H](OC(=O)/C(C)=C\C)[C@@]23C(CC1(C)C)[C@]1(CCC4[C@@]5(C)CC[C@H](O[C@@H]6O[C@H](C(=O)O)[C@@H](O)[C@H](O[C@@H]7O[C@H](CO)[C@H](O)[C@H](O)[C@H]7O[C@@H]7O[C@@H](C)[C@H](O)[C@@H](O)[C@H]7O[C@@H]7OC[C@@H](O)[C@H](O)[C@H]7O)[C@H]6O[C@@H]6O[C@H](CO)[C@H](O)[C@H](O)[C@H]6O)C(C)(C)C5CC[C@@]4(C)[C@]1(C)C[C@H]2O)O[C@H]3O (stereo partly drawn),"activity change, negative = inhibition",[1],-2.7% [at 12.4 µM]
COc1cc2nc(N3CCN(C(=O)c4ccco4)C4CCCCC43)nc(N)c2cc1OC (stereo not drawn),Potency,[1],inactive
CC1(C)CCCC2(C)C1C(OC(=O)/C=C/C=C/C=O)C=C1COC(=O)C12O (stereo not drawn),Potency,[1],inactive
C=C1C(=O)O[C@H]2C1CCC(C)=C1C(=O)C=C(C)[C@@]12O (stereo partly drawn),Potency,[1],inactive
CC(=O)O[C@@H]1C2=C(O)C(=O)[C@](C)(OC(C)=O)C(=O)C2=CO[C@@]12O[C@@H](C)CC[C@H]2OC(C)=O,Potency,[1],inactive
C=C1C(=O)OC2C3=C(C)C(=O)CC3C(C)CC(O)C12 (stereo not drawn),Potency,[1],inactive
CC(=O)O[C@H]1CC2C(COC(=O)CC(C)C)=CO[C@@H](OC(=O)CC(C)C)C2[C@]12CO2 (stereo partly drawn),Potency,[1],inactive
CC(=O)O[C@H]1C[C@@](O)(C(C)C)[C@@H]2[C@@H](OC(=O)c3ccc(O)cc3)CC(C)=CC[C@@]12C,Potency,[1],inactive
O=C1Cc2c([nH]c3ccc(Br)cc23)-c2ncccc2N1,Potency,[1],inactive
Cc1ccc(O)cc1Nc1ccnc(Nc2cccc(C(N)=O)c2)n1,Potency,[1],inactive
CC(=O)O[C@@H]1CC[C@@]2(C)[C@H](CC[C@@H]3[C@@H]2C[C@H](OC(C)=O)[C@]2(C)[C@@H](C(C)=O)CC[C@@H]32)C1,Potency,[1],inactive
CC1(C)CN(C(=O)c2ccc(-c3cccc4nc(NC(=O)C5CC5)nn34)cc2)C1,Potency,[1],inactive
CC(O)(C(=O)C1CC1(CO)COC1OC(CO)C(O)C(O)C1O)C1C(O)CC2C3CC=C4CC(O)CC(O)C4(C)C3C(O)CC21C (stereo not drawn),Potency,[1],inactive
CCN(CC)C(=O)C(c1ccccc1)N1CCN(c2ccc(NC(=O)c3ccccc3-c3cccnc3)cc2F)CC1 (stereo not drawn),Potency,[1],inactive
CC1(C)CC[C@]2(C(=O)O)CC[C@]3(C)C(=CCC4[C@@]5(C)C[C@@H](O)[C@H](O)[C@@](C)(CO)C5CC[C@]43C)[C@@H]2[C@@H]1O (stereo partly drawn),Potency,[1],inactive
C=C[C@@]1(C)CCC2C(=CCC3[C@]2(C)CCC[C@@]3(C)C(=O)O)C1 (stereo partly drawn),Potency,[1],inactive
O=C1COc2nccc(-c3ccccc3F)c2CN1Cc1cc(C(F)(F)F)cc(C(F)(F)F)c1,Potency,[1],inactive
COc1ccc(C[C@H]2COC(=O)[C@@H]2Cc2ccc(O[C@@H]3O[C@H](CO)[C@@H](O)[C@H](O)[C@H]3O)c(OC)c2)cc1OC,Potency,[1],inactive
C=C(C)C(=O)O[C@H]1[C@H]2C(=C)C(=O)O[C@@H]2/C=C(\CO)CC/C=C(/C=O)[C@@H]1O,Potency,[1],inactive
C=C1C(=O)OC2C=C(C)CC/C=C(\CO)CC(O)C12 (stereo not drawn),Potency,[1],inactive
Nc1nc(Nc2ccc3c(c2)CCC(N2CCCC2)CC3)nn1-c1cc2c(nn1)-c1ccccc1CCC2 (stereo not drawn),Potency,[1],inactive
CC(C)(C)c1ccc(NC(=O)N2CCN(c3ncccc3Cl)CC2)cc1,Potency,[1],inactive
CN(CC1COCCO1)S(=O)(=O)Nc1ccc2ccc3ncc(-c4cnn(C)c4)cc3c(=O)c2c1 (stereo not drawn),Potency,[1],inactive
COc1cc2ncnc(Nc3ccc(O)c(Br)c3)c2cc1OC,Potency,[1],inactive
Cn1ncnc1[C@H]1c2n[nH]c(=O)c3cc(F)cc(c23)N[C@@H]1c1ccc(F)cc1,Potency,[1],inactive
CCCOc1ccc(CCc2nc3cc(-c4c(C)noc4C)ccc3n2CCN2CCOCC2)cc1,Potency,[1],inactive
C[C@@H](c1ccc2nccn2c1)n1nnc2ncc(-c3cnn(C)c3)nc21,Potency,[1],inactive
CCCCNc1ncc(C(=O)NCc2ccc(-n3ccnc3)cc2)c(NC2CCC(O)CC2)n1 (stereo not drawn),Potency,[1],inactive
same,Potency,[2],0.674 µM (active)
O=C(Nc1cccnn1)N1CCN(c2nccc(-c3ccc(F)c(F)c3)n2)CC1,Potency,[1],inactive
same,Potency,[2],inactive
CN1CCC(c2cn(C)c3ccc(OS(=O)(=O)c4c(F)cccc4F)cc23)CC1,Potency,[1],inactive
same,Potency,[2],12 µM (active)
CCCc1cc2c(N3CCN(C4=NCC(C)(C)S4)CC3)ncnc2s1,Potency,[1],inactive
same,Potency,[2],0.952 µM (active)
COc1ccc2nc3n[nH]c(C)c3c(NCCOCCO)c2c1,Potency,[1],50.1 µM (active)
same,Potency,[2],9.52 µM (active)
O=C(Nc1ccccc1)c1ccc(Nc2nnc(-c3ccc(O)cc3)c3ccccc23)cc1,Potency,[1],inactive
same,Potency,[2],inactive
O=C(Nc1cccnc1)c1cc(-c2ccnc(F)c2)ccc1OCc1ccccc1,Potency,[1],inactive
same,Potency,[2],inactive
CNC1CN(c2ccc3c(=O)c(C(=O)O)cn(-c4nccs4)c3n2)CC1OC (stereo not drawn),Potency,[1],inactive
same,"activity change, negative = inhibition",[2],16.1% [at 11.5 µM]
CCCc1cc(C)[nH]c(=O)c1CNC(=O)c1cc(-c2ccnc(N3CCN(C)CC3)c2)cc2c1cnn2C(C)C,Potency,[1],inactive
same,Potency,[2],23.9 µM (active)
NC(N)=NC(=O)c1cnn(-c2cccc3ncccc23)c1C1CC1,Potency,[1],inactive
same,Potency,[2],inactive
O=C(N[C@H]1CCN(C(=O)c2cc(C(F)(F)F)cc(C(F)(F)F)c2)[C@H](Cc2ccc(Cl)cc2)C1)c1ccnc2ccccc12,Potency,[1],inactive
same,Potency,[2],inactive
Cc1nc(C(=O)N2CCC[C@H]2Cc2nnc(-c3ccccc3)o2)c(-c2ccccc2F)s1,Potency,[1],inactive
same,Potency,[2],inactive
O=C(Nc1ccc(Cl)cc1)c1ccccc1NCc1ccncc1,Potency,[1],inactive
same,Potency,[2],0.169 µM (active)
COC(=O)c1cc(Br)cnc1N1CCC(NC2CCCCC2)C(O)C1 (stereo not drawn),Potency,[1],inactive
same,Potency,[2],0.019 µM (active)
COc1ccc(CNc2nc(N(CCO)CCO)nc3c2ncn3C(C)C)cc1,Potency,[1],inactive
same,Potency,[2],inactive
O=C(NCc1cccs1)c1cc2nc(-c3ccco3)cc(C(F)(F)Cl)n2n1,Potency,[1],inactive
same,Potency,[2],7.56 µM (active)
O=C(Nc1ccccc1)N1CCC(Cc2cnc3ccccc3c2)CC1,Potency,[1],inactive
same,Potency,[2],26.8 µM (active)
CN(C)C(=O)NC1(c2ccccc2)CCN(CCC[C@]2(c3ccc(Cl)c(Cl)c3)CCCN(C(=O)c3ccccc3)C2)CC1,Potency,[1],inactive
same,Potency,[2],3.38 µM (active)
O=C(NCCCN1CCOCC1)c1cnn2c(-c3ccccc3)cc(-c3ccccc3)nc12,Potency,[1],inactive
same,Potency,[2],inactive
O=C(Nc1ccccc1Br)NC1CCN(c2ccc(C(F)(F)F)cn2)C1 (stereo not drawn),Potency,[1],inactive
same,Potency,[2],10.7 µM (active)
CN(C)C(=O)Nc1cccc(-c2ccc(N(C)C)cc2)c1,Potency,[1],inactive
same,Potency,[2],21.3 µM (active)
CC(C)(N)c1ncc(-c2ccc(OC(F)(F)F)cc2)[nH]1,Potency,[1],inactive
same,Potency,[2],23.9 µM (active)
Cc1c(NC(=O)OCC2COCCN2)cn2ncnc(Nc3ccc4c(cnn4Cc4cccc(F)c4)c3)c12 (stereo not drawn),Potency,[1],inactive
same,Potency,[2],21.3 µM (active)
O=C(Nc1nnc(-c2ccc3c(c2)OCCO3)o1)C1CCCCC1,Potency,[1],inactive
same,Potency,[2],inactive
COC(C)(C)CCn1nc(Nc2c(C)cccc2C)c2cnc(Nc3ccc(OCCN4CCCC4)c(F)c3)nc21,Potency,[1],inactive
same,Potency,[2],15.1 µM (active)
O=C(NNc1nc2cc(F)ccc2n2cccc12)c1cnccn1,Potency,[1],inactive
same,Potency,[2],inactive
CC(=O)c1ccc2c(c1)[C@H](NC(=O)c1ccc(F)c(Cl)c1)[C@H](O)C(C)(C)O2,Potency,[1],inactive
same,Potency,[2],0.674 µM (active)
O=c1[nH]c2ccccc2n1CCN1CCN(c2cccc(C(F)(F)F)c2)CC1,Potency,[1],inactive
same,Potency,[2],7.56 µM (active)
CCOc1cn(-c2ccc(F)cc2C)nc1C(=O)Nc1ccc(Oc2ccnc3cc(OC)c(OC)cc23)c(F)c1,Potency,[1],inactive
same,Potency,[2],inactive
CCNC1(C(N)=O)CCN(c2ncnc3c2nc(-c2ccccc2Cl)n3-c2ccc(Cl)cc2)CC1,Potency,[1],inactive
same,Potency,[2],16.9 µM (active)
COC(=O)c1ccc(N2CCN(C)CC2)c(NC(=O)c2cccc(OC)c2)c1,Potency,[1],inactive
same,Potency,[2],6.01 µM (active)
CC(C)S(=O)(=O)NC[C@H](C)c1ccc(-c2ccc(CCNS(C)(=O)=O)cc2)cc1,Potency,[1],inactive
same,Potency,[2],inactive
Cc1nc(N2CCN(C(=O)c3ccco3)CC2)c2c3c(sc2n1)CCCC3,Potency,[1],inactive
same,Potency,[2],10.7 µM (active)
CCn1c(=O)c(-c2ccc(-c3cncs3)cc2Cl)cc2cnc(Nc3ccc(N4CCN(C)CC4)cc3)nc21,Potency,[1],inactive
same,Potency,[2],inactive
CCOc1ccc(-n2c(C(C)N(Cc3cccnc3)C(=O)Cc3ccc(F)c(C(F)(F)F)c3)nc3ncccc3c2=O)cc1 (stereo not drawn),Potency,[1],inactive
same,Potency,[2],23.9 µM (active)
C=CC(=O)N1CCN(C(=O)CNc2cc(-c3ccccc3Cl)c(Cl)cc2OC)CC1,Potency,[1],inactive
same,Potency,[2],12 µM (active)
Cc1cccc(-c2[nH]ncc2-c2ccnc3ccccc23)n1,Potency,[1],inactive
same,Potency,[2],inactive
CCc1ccc(-c2nc(CSCC(=O)NCCc3ccccc3)c(C)o2)cc1,Potency,[1],inactive
same,Potency,[2],15.1 µM (active)
O=C(O)c1ccc(S(=O)(=O)N(Cc2ccc(OC(F)(F)F)cc2)c2ncc(C(F)(F)F)cc2Cl)cc1,Potency,[1],inactive
same,Potency,[2],inactive
CC#C[C@@H](CC(=O)O)c1ccc(OCc2cccc(-c3ccc(C(F)(F)F)cc3)c2)cc1,Potency,[1],inactive
same,Potency,[2],inactive
Cc1cc(C(=O)Nc2cc(Nc3ccc4c(/C=C/c5ccccn5)n[nH]c4c3)ccc2F)n(C)n1,Potency,[1],inactive
same,Potency,[2],7.56 µM (active)
COc1ccccc1-c1ccc(-c2cn(C(=O)N3CCCCC3Cc3ccccc3)nn2)cc1 (stereo not drawn),Potency,[1],inactive
same,Potency,[2],inactive
O=C(NCCCn1ccnc1)c1cc(-c2ccco2)on1,Potency,[1],inactive
same,Potency,[2],8.49 µM (active)
CCN1CCN(Cc2ccc(NC(=O)c3ccc(C)c(Oc4ccnc5[nH]ccc45)c3)cc2C(F)(F)F)CC1,Potency,[1],inactive
same,Potency,[2],10.7 µM (active)
